Experimental findings from PubChem BioAssay AID1851 (National Center for Advancing Translational Sciences (NCATS), 2009) are described below.

Hit rate of the full screen: of about 16,000 compounds, about 4,000 (25%) were called active. About 26% were inconclusive and are not listed. Calls come from the whole dose curve; as a rule, active = well fitted curve in the direction sought with a large enough effect; inconclusive = small, poorly fitted or top-dose-only effect, or effect the other way; inactive = no such curve, though single readings can be large or run the other way. Not all results are given here.
% is set by controls: 0 for no effect and ±100 for the full control effect.

In this test the target is Cytochrome P450 2C9 (Homo sapiens) (UniProt P11712). In words: Cytochrome panel assay with activity outcomes. The note with it: recombinant CYP, pro-luciferin dealkylation, luminescence, p450-cyp2c9; series mostly up to 57.1 µM; activity, negative = inhibition: at the top concentration.
Chain of Cytochrome P450 2C9 (Homo sapiens) (P11712 whole entry, looked up): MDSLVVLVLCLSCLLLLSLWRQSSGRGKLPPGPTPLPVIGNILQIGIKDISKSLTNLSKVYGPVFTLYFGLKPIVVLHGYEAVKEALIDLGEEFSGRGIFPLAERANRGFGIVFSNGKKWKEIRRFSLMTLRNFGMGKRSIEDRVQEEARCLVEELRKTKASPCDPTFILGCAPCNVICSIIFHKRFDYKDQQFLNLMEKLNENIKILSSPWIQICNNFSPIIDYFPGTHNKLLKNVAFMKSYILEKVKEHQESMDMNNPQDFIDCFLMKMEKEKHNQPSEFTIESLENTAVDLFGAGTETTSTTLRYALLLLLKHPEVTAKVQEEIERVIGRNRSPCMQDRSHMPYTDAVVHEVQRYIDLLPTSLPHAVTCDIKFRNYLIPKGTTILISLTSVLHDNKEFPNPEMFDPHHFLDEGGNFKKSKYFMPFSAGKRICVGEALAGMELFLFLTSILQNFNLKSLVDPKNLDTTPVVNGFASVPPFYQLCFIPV
For `O=C(O)[C@@H]1[C@@H](C(=O)Nc2ccccc2)[C@@H]2C=C[C@@H]1O2`, the activity, negative = inhibition was 12.3% [at 11.4 µM] (inactive). With `c1ccc(Nc2ncnc3ccc(-c4ccoc4)cc23)cc1`, the “activity, negative = inhibition” value was 1.19% [at 2.29 µM] (inactive). Take `Cc1ccc(N(Cc2ccc([N+](=O)[O-])cc2)C(=O)c2ccco2)cc1`: the half-maximal activity concentration (AC50) (usually the midpoint of the concentration-response curve, whichever way the signal moves) is 3.16 µM (active).

With `CCOC(=O)c1cccc(C(=O)OCC)n1`, the “activity, negative = inhibition” value is -2.66% (inactive). On the same count and under the same terms, next, `Cc1ccn2cc(CSc3ccccc3N)nc2c1`: -1.78% (inactive).

As for `CCN(CC)c1ccc(NC(=O)CSc2nnc3nc(C)cc(C)n23)cc1`, the “activity, negative = inhibition” value is -15.7% (inactive). Regarding `Nc1nc(N)c2[nH]cnc2n1` (tested in a mixture with another compound), the activity, negative = inhibition is -4.44% [at 11.4 µM] (inactive). As for `CN1CCN(CCCNC(=O)C2CCN(c3nnc(-n4cccc4)s3)CC2)CC1`, the “activity, negative = inhibition” value is 2.31% (inactive). As for `N#Cc1cccc(-c2nccc(NCc3cccnc3)n2)c1`, the activity, negative = inhibition was -11.5% [at 2.29 µM] (inactive). On the same count and under the same terms, in the case of `CC(C)(C)NCC[C@@H](O)c1cc(C(F)(F)F)nc2c(C(F)(F)F)cccc12` it was 3.88% [at 11.4 µM] (inactive). Turning to `CN(C)CCNc1ccccn1`, the activity, negative = inhibition is 3.16% [at 11.4 µM] (inactive). Still for that read-out and setting: next, `Fc1ccc(Nc2ncncc2-c2ccccc2C(F)(F)F)cc1`: -4.04% [at 2.29 µM] (inactive).

Turning to `O=C(Nc1ccc(F)cc1)c1cc(S(=O)(=O)N2CCCCC2)cs1`, the half-maximal activity concentration (AC50) is 12.6 µM (active). For `O=c1c(-c2ccc(F)cc2)nc2cnc(N3CCOCC3)nc2n1C1CC1`, the “activity, negative = inhibition” value was 10.8% (inactive). Take `COc1ccc(CNC(=O)C2CSC(=O)C2)cc1` (stereo not drawn): the “activity, negative = inhibition” value is -18.7% (inactive). Take `O=C(O)C1C2CCC(C2)C1C(=O)NCc1ccco1` (stereo not drawn): the “activity, negative = inhibition” value is -7.58% (inactive). In the case of `Cn1c(=O)c2c(nc(N/N=C\c3ccccc3C(=O)O)n2C)n(C)c1=O`, the activity, negative = inhibition was 7.56% [at 11.4 µM] (inactive). As for `O=C1CCCC=C1[C@@H](O)CCOC(c1ccccc1)(c1ccccc1)c1ccccc1`, the AC50 is 0.794 µM (active).

`Cc1nnc(-c2cnn(-c3ccccc3)c2N)n1Cc1ccc(F)cc1`: the concentration at half-maximal activity (AC50) is 15.8 µM (active). The same measure, in the same setting: next, `COC(=O)[C@@]1(Cc2ccccc2)[C@H]2c3cc(C(=O)N4CCCC4)n(CC4CC4)c3C[C@H]2CN1C(=O)c1ccccc1`: 1 µM (active). Turning to `O=C(Nc1cnc2ccccc2c1)c1cccc(-n2cnnn2)c1`, the “activity, negative = inhibition” value is -14.6% (inactive).

As for `CSc1cc2c(cc1C(F)(F)F)N(C(=O)Nc1cccnc1)CC2`, the half-maximal activity concentration (AC50) is 0.00631 µM (active). On to `CCOc1cc(/C=N/NC(=O)CNc2cccc(C)c2)ccc1OC(=O)c1ccccc1`, for which the AC50 is 5.01 µM (active). On to `C=C(Br)CN(C)CC(=C)Br`, for which the “activity, negative = inhibition” value was 2.22% [at 11.4 µM] (inactive). For `O=c1c(-c2ccc(F)cc2)nc2cnc(N3CCNCC3)nc2n1Cc1cccs1`, the AC50 was 15.8 µM (active). For the molecule `Nc1nc(N)nc(CC(=O)O)n1`, the activity, negative = inhibition is -0.0515% [at 11.4 µM] (inactive).

Take `CN(C)CCCn1c2ccccc2c2cnccc21`: the activity, negative = inhibition is 4.43% [at 11.4 µM] (inactive). Still for that read-out and setting: in the case of `O=C(Nc1cccc(F)c1)N1CC2(CCN(C(=O)c3csnn3)CC2)C1` it was 4.96% (inactive). Turning to `Cn1cccc1C(=O)N1CCC2(CC1)CN(c1ccncc1)C2`, the AC50 is 5.01 µM (active). For `O=C(NCC1CCCO1)/C(=C\c1ccco1)NC(=O)c1ccccc1` (stereo not drawn), the “activity, negative = inhibition” value was -11.4% (inactive).

Regarding `Cn1c(-c2sc(=S)n(-c3ccccc3)c2N)nc2ccccc21`, the concentration at half-maximal activity (AC50) was 2.51 µM (active).

On to `CC(CCC(=O)O)(c1cc(Br)c(O)c(Br)c1)c1cc(Br)c(O)c(Br)c1`, for which the AC50 was 3.16 µM (active). Turning to `COc1ccc(NC(=O)N2CC3(CCN(C(=O)c4cnccn4)CC3)C2)cc1`, the “activity, negative = inhibition” value is 7.59% (inactive). Take `CC(=O)c1ccc(NC(=O)C(Cc2ccccc2)NC(=O)c2ccco2)cc1` (stereo not drawn): the half-maximal activity concentration (AC50) is 14.1 µM (active). Take `Nc1nc(NCc2ccccc2)nc(Nc2cccc(F)c2)c1[N+](=O)[O-]`: the “activity, negative = inhibition” value was 19.2% (inactive). `Nc1ncnc2c1ncn2C1CCCC1`: the “activity, negative = inhibition” value is -3.04% (inactive). As to `Cc1cnc(CNc2ncncc2-c2ccccc2CN(C)C)cn1`, the activity, negative = inhibition is 20.8% [at 2.29 µM] (inactive). Take `COc1ccccc1-c1cc(NCc2cccs2)ncn1`: the activity, negative = inhibition is 17.3% [at 2.29 µM] (inactive). For the molecule `Cc1ccc(C)c(-n2c(CNC(=O)c3ccco3)nnc2SCC(=O)N2CCc3ccccc32)c1`, the “activity, negative = inhibition” value was -21.7% (inactive).

Regarding `COc1cccc([C@H](O)Cn2cc(-c3ccc(CON=C(C)C)cc3)nn2)c1`, the “activity, negative = inhibition” value is -13.3% [at 11.4 µM] (inactive). Still for that read-out and setting: next, `CC(C)CO/N=C1/C[C@@H](O)[C@@H](O)[C@@H]2[C@@H]3C(=O)N(C[C@@H]4CCCO4)C(=O)[C@H]3CC[C@@H]12`: 18.7% [at 11.4 µM] (inactive). With `CC(C)(C)C(=O)N(CCN(C(=O)C(C)(C)C)c1ccccc1)c1ccccc1`, the AC50 is 15.8 µM (active). In the case of `CCCCCCCOC1(c2ccccc2)OC(=O)c2ccccc21` (stereo not drawn), the concentration at half-maximal activity (AC50) is 8.91 µM (active).

As to `Cc1ccc(N=Nc2c(=O)[nH]n3c(C)cc(C)nc23)cc1`, the “activity, negative = inhibition” value is -17% (inactive). As for `C=CC[C@@H]1C=C[C@H](ON=C(C)C)[C@H](CO)O1`, the activity, negative = inhibition is 12% [at 11.4 µM] (inactive). Consider `Cc1ccc(/C=C/c2ccc(=O)n(Cc3ccc(Cl)cc3Cl)n2)cc1`, for which the AC50 is 3.16 µM (active).

As for `CC(=O)N[C@@H](Cc1c[nH]c2ccccc12)C(=O)OCc1cc(C(F)(F)F)cc(C(F)(F)F)c1`, the “activity, negative = inhibition” value is 2.21% (inactive). As to `CCNc1ncc2nc(C)c(=O)n(Cc3cccs3)c2n1`, the “activity, negative = inhibition” value is -3.88% (inactive).
